# Screening results deposited in PubChem by National Center for Advancing Translational Sciences (NCATS).
# HP1b chromo inh – HTS for Inhibitors of HP1-beta Chromodomain Interactions with Methylated Histone Tails | AlphaScreen HP1-beta / biotin-H3K9me3 peptide binding | Potency, µM (series often up to 114 µM), inactives show at the top dose activity change, negative = inhibition, actives largely listed as inhibitors | 390,000 tested, 0.56% active | AID 540317, 2011; further: nearly all actives have a fitted effect of over 70% in size
# Target sequence (P83916 whole entry, looked up): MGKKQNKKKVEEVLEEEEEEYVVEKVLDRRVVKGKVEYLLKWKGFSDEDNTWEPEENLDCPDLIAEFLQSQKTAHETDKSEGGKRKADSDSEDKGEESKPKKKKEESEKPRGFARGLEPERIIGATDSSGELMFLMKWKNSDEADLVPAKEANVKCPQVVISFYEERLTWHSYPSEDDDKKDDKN
#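 AlphaScreen: HP1-beta (50 nM) preformed 30 min with biotin-H3(1-18)K9me3 peptide (50 nM) in PBS pH 7.4, 0.01% Tween-20. Compound added for 30 min at RT, then streptavidin donor/nickel chelate acceptor beads (10 ug/mL) for 30 min.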
# G9a block – qHTS Assay for Inhibitors of Histone Lysine Methyltransferase G9a; Histone-lysine N-methyltransferase EHMT2 (Homo sapiens), Q96KQ7; G9a H3K9 monomethylation, AlphaScreen, 2 h; Potency, µM (doses to about 102 µM), for the others: at the highest dose activity, negative = inhibition, hits mostly inhibitors; 350,000 tested, 8.8% active; further: on the % scale 0 is the no-effect control and ±100 the full control effect; nearly all actives have a fitted effect of over 75% in size
# Target sequence (Q96KQ7 913-1193 limits assumed): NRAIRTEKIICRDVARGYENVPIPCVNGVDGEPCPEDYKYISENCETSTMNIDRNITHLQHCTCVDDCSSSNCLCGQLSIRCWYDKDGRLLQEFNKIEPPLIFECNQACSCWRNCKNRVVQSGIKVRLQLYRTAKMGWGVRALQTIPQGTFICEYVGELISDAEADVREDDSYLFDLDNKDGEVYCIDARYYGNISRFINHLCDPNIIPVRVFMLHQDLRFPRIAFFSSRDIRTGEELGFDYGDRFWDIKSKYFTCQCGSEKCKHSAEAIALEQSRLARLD
#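 Using a bead-based AlphaScreen, monomethylated H3K9 product from 2 h room-temperature reactions (G9a 20 nM, peptide 500 nM, SAM 20 uM) was detected with 0.5 ug/mL rabbit anti-H3K9me1 antibody.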
# ALOX12 inh – Primary qHTS assay for inhibitors of human arachidonate 12S-lipoxygenase (ALOX12): Round 2 | 580,000 tested, 1.1% active | Potency, µM (top dose mostly 108 µM), inactives show at the highest dose activity change, negative = inhibition, usual class: inhibitors | Polyunsaturated fatty acid lipoxygenase ALOX12 (Homo sapiens), P18054 | AID 1671190, 2021 | purified 12hLO, xylenol orange hydroperoxide absorbance; further: on the % scale 0 is the no-effect control and ±100 the full control effect
#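 Hydroperoxide product was detected by ferrous iron/xylenol orange as the 573 to 405 nm absorbance ratio. Arachidonic acid at 40 uM (final) was turned over for 30 min at room temperature by 150 nM human 12hLO, pH 7.0 Hepes buffer, after 15 min compound preincubation.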
# Sfp inh – qHTS Assay for Inhibitors of Bacillus subtilis Sfp phosphopantetheinyl transferase (PPTase); Potency, µM, for the others: largest response in the series, negative = inhibition, most hits filed as inhibitors; 4'-phosphopantetheinyl transferase ffp (Bacillus subtilis), Q9F4F7; 310,000 tested, 3.5% active; AID 1490, 2009; Biochemical Sfp PPTase activity, qHTS;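 further: the enzyme is Sfp with the accession as filed and its product quenches rhodamine fluorescence; 0% = enzyme reaction without inhibitor and -100% = no enzyme wells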
#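 Buffer: 50 mM Hepes-Na pH 7.6, 10 mM MgCl2, 0.01% Nonidet P-40, 0.01% BSA. Enzyme 15 nM, pre-exposed to compound 15 min; substrates then added and fluorescence change tracked over 30 min.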
# JMJD2A Tudor – qHTS Assay for Inhibitors of JMJD2A-Tudor Domain | Lysine-specific demethylase 4A (Homo sapiens), O75164 | AlphaScreen JMJD2A-Tudor / H3K4me3 peptide binding | Potency, µM (top dose mostly 114 µM), without a hit: at the highest dose activity change, negative = inhibition, most hits filed as inhibitors | 390,000 tested, 4.4% active | AID 504339, 2011; further: on the % scale 0 is the no-effect control and ±100 the full control effect; nearly all actives have a fitted effect of over 50% in size
# BAZ2B inh – qHTS Assay for Inhibitors of BAZ2B. Bromodomain adjacent to zinc finger domain protein 2B (Homo sapiens), Q9UIF8. AlphaScreen BAZ2B-H3K14Ac peptide displacement. Potency, µM (titrated, usually from 114 µM), inactives show at the top dose activity change, negative = inhibition, most hits filed as inhibitors. 360,000 tested, 4.4% active; further: on the % scale 0 is the no-effect control and ±100 the full control effect; nearly all actives have a fitted effect of over 60% in size
#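 Compounds, titrated to a top concentration of 110 uM, were incubated 30 min at room temperature with preformed BAZ2B/acetyl-K14 H3 peptide complex (50 nM each). Proximity signal was measured by AlphaScreen after 20 min with beads.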
# The depositor's hits bear a star; u = inconclusive; x = no result shown; ! = repeats disagree; [ ] = dose if it differs, or a comment. In the library only some 8.7% were active in any assay of this set; here they are far more common. The call rests on the fitted dose curve; in most records, active means well fitted curve in the direction sought with a large enough effect; inconclusive means small, poorly fitted or top-dose-only effect, or another doubt; inactive means no such curve, though single readings can be large; an effect the other way counts as inactive or inconclusive. Potency means the concentration at half of the fitted maximal effect.
SMILES,HP1b chromo inh,G9a block,ALOX12 inh,Sfp inh,JMJD2A Tudor,BAZ2B inh
N#Cc1c(=O)c2nc(NCCCO)ncc2n2c(=O)c3ccccc3[nH]c12,27.9%,44.7µM*,-53.9%,-0.1%,56.2µM*,12.6µM*
CCn1cc(-c2cc(-c3ccccc3OC)nc3c(C)noc23)cn1,x,x,15.3%[176 µM],x,x,x
N#Cc1ccccc1CSc1nc2ccc(NC(=O)c3ccccc3C(=O)O)cc2s1,25.5%,u,-42.3%,-1.3%,-32.2%,u
NC(=O)/C(=C/c1ccco1)C(N)=S,-7.0%,17.8µM*,u,17.8µM*,u,-17.3%
CC(=O)c1cccc(OCc2cc(C(=O)N(C)CCC3CCOCC3)no2)c1,35.4%,44.7µM*,0.5%,21.0%,11.2%,-2.6%[57.1 µM]
O=c1c2ccccc2nc(COc2ccccc2)n1/N=C/c1ccc(O)cc1O,-8.3%,1.9%,-15.5%,-1.8%,-35.8%,u
Cc1ccccc1-n1nc(C)c2c(C(=O)NN)cc(-c3ccncc3)nc21,19.9%,-5.6%,9.6%,7.3%,-16.6%,-6.2%
C#CCOCCOCCOCCNc1nc(N2CCN(C(=O)CCCCCCCCCCNC(=O)[C@H](CCCCN)n3cc(C[C@@H](C)CC)nn3)CC2)nc(N2CCN(C(=O)CCCCCCCCCCNC(=O)[C@@H]([C@H](C)O)n3cc(C)nn3)CC2)n1,u,-3.7%[2.33 µM],x,x,56.2µM*,50.1µM*
Cc1c(Cl)cccc1NC(=O)CCN1C(=O)NC(C)(C)C1=O,49.5%,50.1µM*,1.4%,x,1.6%,-5.2%
C=CCn1c(C)cc(/C([O-])=C(/C(=S)Nc2ccc(OC(F)F)cc2)[n+]2ccc(N(C)C)cc2)c1C,u,39.8µM*,u,-9.7%,u,44.7µM*
CC(C)(C)n1cnc2cc(NS(=O)(=O)c3ccccc3)ccc21,36.7%,-39.3%[12.7 µM],-18.1%,2.5%,-16.1%,7.6%
O=C(O)COc1ccccc1/C=N/NC(=O)CSc1nc2ccccc2c(=O)n1-c1ccc(Cl)cc1,15.1%,u,-59.2%,2.4%,u,56.2µM*
NC(=O)CC(NC(=O)c1ccc(Br)cc1)c1ccc(N2CCN(c3ccc(F)cc3)CC2)c([N+](=O)[O-])c1 (stereo unspecified),25.4%,-30.3%[12.7 µM],u,-0.6%,-22.9%,-14.5%
Nc1ccc2ccccc2c1N=Nc1ccccc1,12.6µM*,x,-19.4%,x,12.6µM*,x
O=C1CCN(Cc2ccccn2)CCCC(c2nc(-c3cnccn3)no2)CCN1 (stereo unspecified),x,x,173.8%,x,x,x
Cc1ccc(C2=NN(C(=O)c3ccccc3F)C(c3ccccc3F)C2)cc1 (stereo unspecified),-17.9%,15.8µM*,-2.3%,50.1µM*,-19.3%,-37.6%
O=C(CN1C(=O)NC2(CCOCC2)C1=O)Nc1cccc(F)c1,x,x,0.2%,x,x,x
CCCCCC(=O)Nc1ccc(C(=O)COC(=O)c2ccccn2)cc1,20.4%,50.1µM*,u,x,0.0%,-34.1%
CCCn1nc(S(=O)(=O)N2CCCC2)c(C(=O)OCC)c1C,x,x,11.2µM*,x,x,x
CCc1ccc[n+](-c2[nH]c(=O)sc2/C=N/N=C(\N)[O-])c1,21.7%,17.0%,53.4%,u,6.1%,-26.7%
Cc1ccc(NC(=O)Cn2c(CCC(=O)O)ccc2-c2cccs2)cc1,10.7%,-32.7%[59 µM],u,25.1µM*,-6.6%,u
COc1ccccc1N(O)C1CC(=O)N(c2ccc(Br)cc2)C1=O (stereo unspecified),u,u,u,-60.7%,25.1µM*,u
Cc1ccc(C)c(S(=O)(=O)N2CCN(C(=O)CN3C(=O)C4CC=CCC4C3=O)CC2)c1 (stereo unspecified),-1.9%,50.1µM*,-4.8%,x,-4.1%,3.9%
COC(=O)C1=C(C)N(Cc2ccccc2)C(=O)N[C@H]1c1ccc(Br)cc1,81.0%,29.8%[59 µM],10.7%,-12.2%,-4.2%,2.7%
